Results taken from the supplement of paper PMC10849652.
About 7,900 targets were measured; listed, in parts, are those with a hit and a random draw of the rest. About 0.6% of all pairs of compound and target were hits. Values without a mark were called inactive.

What was measured:
Assay in all cases: log2 fold change, soluble protein after heating vs DMSO (PISA); higher = thermal stabilisation; K562 cells, 10 uM, 30 min; active = over 0.2 and 3.5 SD of the protein, either way, in both replicates (recomputed)
[1] = compound: NC(=O)Nc1cc(-c2cccc(F)c2)sc1C(=O)N[C@H]1CCCNC1
Summary of the method: (§1)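 K562 cells at 2×10^6 cells/mL were given 10 μM compound for 30 min. Aliquots then went through 3 min of heating across 48°C-58°C, were pooled, and were extracted in PBS with 0.5% NP-40 at 4°C, and the supernatant after 21,000xg for 90 min was quantified by TMTpro 16plex LC-MS/MS with channel sums equalised. Thermal stability relative to control samples, from duplicates, is given as log2 fold change.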

[2] = compound: NC(=O)c1cnc(N[C@@H]2CCCC[C@@H]2N)nc1Nc1cccc(-n2nccn2)c1
Summary of the method: as §1

[3] = compound: NC1(c2ccc(-c3nc4ccn5c(=O)[nH]nc5c4cc3-c3ccccc3)cc2)CCC1
Summary of the method: as §1

[4] = compound: NCC(=O)Nc1ccc(-n2nc(C(F)(F)F)cc2-c2ccc3c(ccc4ccccc43)c2)cc1
Summary of the method: as §1

[5] = compound: Nc1ccccc1NC(=O)c1ccc(CNC(=O)OCc2cccnc2)cc1 [entinostat]
Summary of the method: as §1

[6] = compound: O=C(CCCCCCC(=O)Nc1ccccc1)NO [vorinostat]
Summary of the method: as §1

[7] = compound: O=C(CCCCCCNC(=O)c1cnc(N(c2ccccc2)c2ccccc2Cl)nc1)NO [citarinostat]
Summary of the method: as §1

[8] = compound: O=C(O)c1ccc2c(c1)nc(Nc1cccc(Cl)c1)c1ccncc12 [silmitasertib]
Summary of the method: as §1

[9] = compound: O=C1NC(=O)C(c2cnc3ccccn23)=C1c1cn2c3c(cc(F)cc13)CN(C(=O)N1CCCCC1)CC2
Summary of the method: as §1

[10] = compound: c1cc(OCCN2CCCCC2)cc(-c2n[nH]c3ccc(-c4nnc[nH]4)cc23)c1
Summary of the method: as §1

Sequence of UniProt Q9NVC6 (Q9NVC6 whole entry, looked up): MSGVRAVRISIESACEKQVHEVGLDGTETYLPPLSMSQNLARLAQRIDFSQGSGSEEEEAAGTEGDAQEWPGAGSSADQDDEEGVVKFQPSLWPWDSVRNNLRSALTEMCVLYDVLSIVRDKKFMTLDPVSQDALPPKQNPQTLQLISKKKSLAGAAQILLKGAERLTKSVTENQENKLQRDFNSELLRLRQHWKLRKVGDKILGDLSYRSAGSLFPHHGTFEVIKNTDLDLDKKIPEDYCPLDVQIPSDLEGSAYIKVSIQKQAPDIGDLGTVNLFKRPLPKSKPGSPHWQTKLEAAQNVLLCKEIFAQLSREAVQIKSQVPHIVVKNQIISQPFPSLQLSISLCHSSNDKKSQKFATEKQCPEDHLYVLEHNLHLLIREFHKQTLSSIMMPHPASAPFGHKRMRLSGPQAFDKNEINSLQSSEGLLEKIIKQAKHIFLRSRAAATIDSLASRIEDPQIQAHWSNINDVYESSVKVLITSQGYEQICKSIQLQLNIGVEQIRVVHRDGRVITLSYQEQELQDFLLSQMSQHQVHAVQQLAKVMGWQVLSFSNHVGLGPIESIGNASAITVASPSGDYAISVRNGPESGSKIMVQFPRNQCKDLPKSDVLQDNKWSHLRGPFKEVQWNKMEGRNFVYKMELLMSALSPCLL
Sequence of UniProt P01130 (P01130 whole entry, looked up): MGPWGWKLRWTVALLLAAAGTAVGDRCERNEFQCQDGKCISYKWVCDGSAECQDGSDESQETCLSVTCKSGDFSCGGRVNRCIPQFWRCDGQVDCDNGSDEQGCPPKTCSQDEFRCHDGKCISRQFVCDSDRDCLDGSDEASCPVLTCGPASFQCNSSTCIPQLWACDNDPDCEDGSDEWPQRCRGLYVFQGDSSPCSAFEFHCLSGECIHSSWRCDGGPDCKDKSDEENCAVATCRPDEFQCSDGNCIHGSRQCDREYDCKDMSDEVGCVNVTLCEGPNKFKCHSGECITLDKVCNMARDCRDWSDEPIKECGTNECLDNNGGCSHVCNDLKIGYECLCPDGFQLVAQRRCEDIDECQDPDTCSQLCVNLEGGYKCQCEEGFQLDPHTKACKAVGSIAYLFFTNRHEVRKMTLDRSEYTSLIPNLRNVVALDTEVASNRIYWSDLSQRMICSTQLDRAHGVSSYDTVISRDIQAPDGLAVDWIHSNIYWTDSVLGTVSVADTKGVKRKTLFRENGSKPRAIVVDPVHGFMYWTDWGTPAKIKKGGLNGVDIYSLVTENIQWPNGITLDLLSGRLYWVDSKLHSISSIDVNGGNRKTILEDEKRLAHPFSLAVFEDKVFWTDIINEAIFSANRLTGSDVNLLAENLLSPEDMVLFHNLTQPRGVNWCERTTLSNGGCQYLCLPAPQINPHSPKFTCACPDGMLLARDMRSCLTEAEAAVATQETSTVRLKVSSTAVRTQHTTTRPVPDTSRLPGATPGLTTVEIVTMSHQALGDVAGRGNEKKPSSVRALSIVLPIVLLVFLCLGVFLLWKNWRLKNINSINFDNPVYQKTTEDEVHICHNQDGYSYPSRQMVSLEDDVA
Sequence of UniProt P23368 (P23368 whole entry, looked up): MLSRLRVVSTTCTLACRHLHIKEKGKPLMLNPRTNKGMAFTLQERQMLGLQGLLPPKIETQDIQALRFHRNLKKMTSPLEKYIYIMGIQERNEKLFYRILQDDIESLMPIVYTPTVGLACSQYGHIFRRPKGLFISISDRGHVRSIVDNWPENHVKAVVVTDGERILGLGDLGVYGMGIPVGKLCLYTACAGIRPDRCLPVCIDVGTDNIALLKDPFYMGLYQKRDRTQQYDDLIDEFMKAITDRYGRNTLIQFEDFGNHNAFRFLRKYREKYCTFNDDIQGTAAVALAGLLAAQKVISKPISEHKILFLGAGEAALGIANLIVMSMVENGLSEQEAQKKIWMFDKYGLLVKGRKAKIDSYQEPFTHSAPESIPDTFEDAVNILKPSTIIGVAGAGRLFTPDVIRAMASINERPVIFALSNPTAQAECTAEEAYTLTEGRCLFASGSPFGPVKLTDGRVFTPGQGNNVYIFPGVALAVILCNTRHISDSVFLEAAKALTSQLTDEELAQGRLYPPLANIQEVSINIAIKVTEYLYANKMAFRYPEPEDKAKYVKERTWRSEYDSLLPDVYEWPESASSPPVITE
Sequence of UniProt Q14145 (Q14145 whole entry, looked up): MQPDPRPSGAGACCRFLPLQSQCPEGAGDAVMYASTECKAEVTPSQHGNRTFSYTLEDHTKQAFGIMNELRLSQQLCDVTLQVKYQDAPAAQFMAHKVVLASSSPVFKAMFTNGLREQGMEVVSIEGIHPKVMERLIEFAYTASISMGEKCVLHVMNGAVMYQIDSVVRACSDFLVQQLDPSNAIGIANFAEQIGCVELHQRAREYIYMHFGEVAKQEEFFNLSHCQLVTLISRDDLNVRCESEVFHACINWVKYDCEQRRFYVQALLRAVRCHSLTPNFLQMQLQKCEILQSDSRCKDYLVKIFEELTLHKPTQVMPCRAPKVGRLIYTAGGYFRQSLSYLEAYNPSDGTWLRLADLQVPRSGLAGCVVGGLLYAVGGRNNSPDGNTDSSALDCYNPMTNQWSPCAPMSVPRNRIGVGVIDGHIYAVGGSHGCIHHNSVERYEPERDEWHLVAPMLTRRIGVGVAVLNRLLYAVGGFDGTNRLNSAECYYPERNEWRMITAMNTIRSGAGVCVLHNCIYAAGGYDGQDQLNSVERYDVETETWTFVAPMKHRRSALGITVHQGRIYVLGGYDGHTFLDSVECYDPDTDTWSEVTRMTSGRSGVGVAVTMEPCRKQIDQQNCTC
Sequence of UniProt Q9Y6R4 (Q9Y6R4 whole entry, looked up): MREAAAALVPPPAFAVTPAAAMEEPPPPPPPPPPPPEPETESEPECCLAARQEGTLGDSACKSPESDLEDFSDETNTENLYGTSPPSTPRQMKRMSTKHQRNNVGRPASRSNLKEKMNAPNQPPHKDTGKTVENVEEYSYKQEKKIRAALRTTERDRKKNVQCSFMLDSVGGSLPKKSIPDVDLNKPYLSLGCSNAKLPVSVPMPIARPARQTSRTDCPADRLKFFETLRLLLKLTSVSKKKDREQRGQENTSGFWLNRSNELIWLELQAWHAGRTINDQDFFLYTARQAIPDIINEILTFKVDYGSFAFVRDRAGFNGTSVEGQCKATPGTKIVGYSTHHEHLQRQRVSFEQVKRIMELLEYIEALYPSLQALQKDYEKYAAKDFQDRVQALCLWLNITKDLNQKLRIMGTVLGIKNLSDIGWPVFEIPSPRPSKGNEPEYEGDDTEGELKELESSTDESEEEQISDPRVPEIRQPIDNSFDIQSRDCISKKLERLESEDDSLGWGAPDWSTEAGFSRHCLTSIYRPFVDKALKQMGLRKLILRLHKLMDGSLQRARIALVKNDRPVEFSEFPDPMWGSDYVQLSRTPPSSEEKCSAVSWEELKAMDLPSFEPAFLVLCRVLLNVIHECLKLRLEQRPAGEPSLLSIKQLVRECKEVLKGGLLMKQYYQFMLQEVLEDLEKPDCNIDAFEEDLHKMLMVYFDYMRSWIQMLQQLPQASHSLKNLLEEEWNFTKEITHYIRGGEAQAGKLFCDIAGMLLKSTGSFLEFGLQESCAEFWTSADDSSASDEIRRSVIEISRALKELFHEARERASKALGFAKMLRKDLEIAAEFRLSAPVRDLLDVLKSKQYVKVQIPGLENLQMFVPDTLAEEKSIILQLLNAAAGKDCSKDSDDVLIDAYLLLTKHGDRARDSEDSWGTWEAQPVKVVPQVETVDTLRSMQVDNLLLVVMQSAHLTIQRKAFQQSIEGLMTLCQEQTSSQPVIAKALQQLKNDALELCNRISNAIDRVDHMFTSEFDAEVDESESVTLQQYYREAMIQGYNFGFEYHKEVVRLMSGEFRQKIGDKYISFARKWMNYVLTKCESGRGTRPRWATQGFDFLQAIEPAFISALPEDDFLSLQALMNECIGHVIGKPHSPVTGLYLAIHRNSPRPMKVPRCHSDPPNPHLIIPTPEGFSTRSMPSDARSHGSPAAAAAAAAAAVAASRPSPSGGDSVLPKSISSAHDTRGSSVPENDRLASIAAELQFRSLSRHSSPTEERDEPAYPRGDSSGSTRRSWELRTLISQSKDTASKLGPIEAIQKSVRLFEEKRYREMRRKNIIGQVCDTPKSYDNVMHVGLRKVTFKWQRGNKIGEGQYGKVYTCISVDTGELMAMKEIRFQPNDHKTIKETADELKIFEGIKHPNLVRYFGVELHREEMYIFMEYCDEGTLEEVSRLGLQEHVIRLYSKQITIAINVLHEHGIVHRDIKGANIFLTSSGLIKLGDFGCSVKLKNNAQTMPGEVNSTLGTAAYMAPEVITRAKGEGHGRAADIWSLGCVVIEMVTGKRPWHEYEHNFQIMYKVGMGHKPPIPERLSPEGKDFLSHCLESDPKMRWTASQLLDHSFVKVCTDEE
Sequence of UniProt Q9BPX6 (Q9BPX6 whole entry, looked up): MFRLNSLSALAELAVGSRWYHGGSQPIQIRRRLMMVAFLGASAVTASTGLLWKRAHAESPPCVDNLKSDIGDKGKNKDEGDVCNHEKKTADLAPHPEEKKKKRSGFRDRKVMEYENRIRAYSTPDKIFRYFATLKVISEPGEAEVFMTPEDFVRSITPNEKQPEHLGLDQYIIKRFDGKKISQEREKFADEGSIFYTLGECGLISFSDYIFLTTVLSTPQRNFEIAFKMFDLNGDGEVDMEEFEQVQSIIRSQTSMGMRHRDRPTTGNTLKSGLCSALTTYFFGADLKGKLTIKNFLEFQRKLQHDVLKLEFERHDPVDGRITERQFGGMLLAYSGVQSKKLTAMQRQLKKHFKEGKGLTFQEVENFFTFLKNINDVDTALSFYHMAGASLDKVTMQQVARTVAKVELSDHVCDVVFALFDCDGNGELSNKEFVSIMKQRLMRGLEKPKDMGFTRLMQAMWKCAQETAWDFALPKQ
Sequence of UniProt Q14681 (Q14681 whole entry, looked up): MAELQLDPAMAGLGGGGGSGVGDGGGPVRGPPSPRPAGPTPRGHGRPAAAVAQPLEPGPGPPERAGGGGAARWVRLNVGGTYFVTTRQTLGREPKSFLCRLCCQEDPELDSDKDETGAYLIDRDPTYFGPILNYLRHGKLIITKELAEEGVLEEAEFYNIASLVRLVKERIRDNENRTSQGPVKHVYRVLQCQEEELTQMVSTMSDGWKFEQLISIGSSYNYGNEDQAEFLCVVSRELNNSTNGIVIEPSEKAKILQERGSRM

Target | log2 fold change [1] | log2 fold change [2] | log2 fold change [3] | log2 fold change [4] | log2 fold change [5] | log2 fold change [6] | log2 fold change [7] | log2 fold change [8] | log2 fold change [9] | log2 fold change [10]
KEAP1 (UniProt Q14145) | 0.007 | -0.027 | -0.076 | -0.034 | 0.051 | 0.156 | -0.005 | 0.122 | 0.143 | -0.055
MAP3K4 isoform 2 (UniProt Q9Y6R4) | 0.036 | -0.025 | -0.104 | -0.025 | -0.027 | -0.019 | 0.006 | 0 | -0.029 | -0.075
ME2 (UniProt P23368) | -0.015 | -0.034 | 0.07 | -0.033 | -0.013 | 0.058 | 0.025 | 0.186 | -0.017 | -0.093
ILK (UniProt Q13418) | -0.236 | -0.125 | -0.07 | -0.095 | -0.149 | 0.083 | -0.006 | -0.003 | -0.036 | -0.048
LTN1 isoform 3 (UniProt O94822) | 0.024 | -0.079 | -0.125 | -0.09 | 0.056 | 0.148 | 0.048 | 0.035 | 0.037 | -0.045
MICU1 isoform 3 (UniProt Q9BPX6) | -0.048 | -0.022 | -0.012 | 0.039 | 0.016 | 0.017 | 0.053 | 0.117 | 0.027 | -0.085
KDELR2 (UniProt P33947) | -0.071 | 0.063 | -0.073 | -0.133 | -0.02 | -0.238 | -0.026 | -0.018 | -0.031 | -0.097
MAP1LC3B2 (UniProt A6NCE7) | -0.023 | -0.022 | -0.128 | -0.085 | 0.012 | -0.058 | 0.046 | -0.015 | -0.001 | -0.103
MAPK9 (UniProt P45984) | -0.058 | -0.023 | -0.053 | -0.022 | -0.028 | -0.058 | -0.022 | -0.012 | -0.102 | 0.187
KCTD2 (UniProt Q14681) | -0.524 | -0.195 | 0.032 | -0.119 | -0.35 | -0.543 | -0.274 | 0.119 | -0.121 | -0.204
MED17 (UniProt Q9NVC6) | 0.068 | -0.33 (active) | 0.049 | -0.034 | -0.128 | 0.045 | 0.014 | 0.074 | 0.112 | 0.126
LAMP2 (UniProt P13473) | -0.013 | 0.043 | -0.122 | 0.055 | -0.045 | 0.083 | 0.158 | 0.005 | 0.065 | -0.11
MAP4K5 (UniProt Q9Y4K4) | 0.217 | 0 | -0.002 | -0.097 | -0.012 | 0.074 | 0.02 | -0.09 | 0.073 | 0.026
MED1 (UniProt Q15648) | 0.027 | -0.064 | 0.002 | -0.113 | -0.018 | 0.05 | -0.001 | -0.002 | 0.063 | -0.124
LDLR (UniProt P01130) | 0.005 | 0.093 | 0.008 | 0.124 | 0.057 | -0.038 | -0.035 | 0.074 | 0.019 | -0.071
